# Data as given in the supplement of paper PMC10732440.
# ± gives the standard deviation of the averaged measurements.
# System: Caenorhabditis elegans N2 infected with Nematocida parisii ERTm1
# Assay: progeny production relative to DMSO uninfected control; higher = more progeny despite microsporidia infection (inhibition of infection with low host toxicity)
# Conditions: infection time 6 days; 40 µM
# Description: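 Bleach-synchronised C. elegans N2 L1 larvae (100 per well) were grown in 96-well plates in K-medium with 5x E. coli OP50 and 15,000 N. parisii spores/uL, plus Pandemic Response Box compound at 100 uM or 40 uM (1% DMSO), for 6 days at 21 C with shaking. Worms were stained with Rose Bengal, scanned on a flatbed scanner and counted with WorMachine. Progeny production is given as % of the DMSO uninfected control (triplicate wells), so higher values mean the compound restores progeny despite infection.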
row,SMILES,progeny production [%]
1,O=C(NCc1cccc2ccccc12)c1cccs1,3.62 ± 2.1
2,O=S(=O)(NCB(O)O)c1ccc(-c2nnn[nH]2)cc1C(F)(F)F,7.63 ± 2.6
3,CC1CCc2c(N3CCC(O)CC3)c(F)cc3c(=O)c(C(=O)O)cn1c23 (stereo not given),8.47 ± 4.4
4,CC(=O)NC[C@H]1CN(c2ccc(N3CCSCC3)c(F)c2)C(=O)O1,6.06 ± 3.1
5,CCOc1ccc(/C=N/NC(=O)C2CC2c2ccc(C(C)(C)C)cc2)cc1OCC (stereo not given),5.73 ± 4.8
6,Cc1ccc(NC(=O)c2ccc(CN3CCN(C)CC3)cc2)cc1Nc1nccc(-c2cccnc2)n1,5.07 ± 2.9
7,CNc1nc(=O)[nH]cc1F,2.97 ± 1.7
8,NS(=O)(=O)c1ccc(NC(=O)NC(c2ccccc2)c2ccccc2)cc1,6.18 ± 1.6
9,O=C(O)c1ccc(-n2nc(-c3ccccc3O)nc2-c2ccccc2O)cc1,4.83 ± 3
10,CC[C@@]1(O)C(=O)OCc2c1cc1n(c2=O)Cc2cc3c([N+](=O)[O-])cccc3nc2-1,5.77 ± 1.9
11,Cc1c[nH]c(=O)nc1NCc1ccccc1,7.05 ± 4.5
12,CCc1cc(O)c(Oc2ccc(C(N)=O)cc2F)cc1F,3.13 ± 2.7
13,O=C(NCc1ncc(C(F)(F)F)cc1Cl)c1c(Cl)cccc1Cl,3.33 ± 0.85
14,CC(C)/N=c1\cc2n(-c3ccc(Cl)cc3)c3ccccc3nc-2cc1Nc1ccc(Cl)cc1,5.08 ± 1.9
15,CCCCCOc1ccc(/C=C2\Oc3c(ccc(O)c3O)C2=O)c(O)c1,2.87 ± 0.23
16,O=C(Nc1ccc(Cl)c(C(F)(F)F)c1)C(CCCl)C(=O)Nc1ccc(Cl)c(C(F)(F)F)c1,7.13 ± 2.7
17,Cc1cc(C)n2nc(C(=O)NS(=O)(=O)c3c(C)cccc3OC(F)(F)F)nc2n1,9.33 ± 0.97
18,Cn1cncc1[C@@](N)(c1ccc(Cl)cc1)c1ccc2c(c1)c(-c1cccc(Cl)c1)cc(=O)n2C,2.71 ± 0.38
19,Nc1cccc(-c2nc(N)nc(NC3Cc4ccccc4C3)n2)c1,8.19 ± 3.8
20,CCc1nc(N)nc(N)c1C#CCc1ccccc1,8.69 ± 6

# Same assay, conditions: infection time 6 days; 100 µM
row,SMILES,progeny production [%]
1,O=C(NCc1cccc2ccccc12)c1cccs1,12.9 ± 10
2,O=S(=O)(NCB(O)O)c1ccc(-c2nnn[nH]2)cc1C(F)(F)F,22.1 ± 6.9
3,CC1CCc2c(N3CCC(O)CC3)c(F)cc3c(=O)c(C(=O)O)cn1c23 (stereo not given),11 ± 2.9
4,CC(=O)NC[C@H]1CN(c2ccc(N3CCSCC3)c(F)c2)C(=O)O1,10.4 ± 6.2
5,CCOc1ccc(/C=N/NC(=O)C2CC2c2ccc(C(C)(C)C)cc2)cc1OCC (stereo not given),12 ± 7.9
6,Cc1ccc(NC(=O)c2ccc(CN3CCN(C)CC3)cc2)cc1Nc1nccc(-c2cccnc2)n1,9.12 ± 3.8
7,CNc1nc(=O)[nH]cc1F,12.9 ± 10
8,NS(=O)(=O)c1ccc(NC(=O)NC(c2ccccc2)c2ccccc2)cc1,16.9 ± 14
9,O=C(O)c1ccc(-n2nc(-c3ccccc3O)nc2-c2ccccc2O)cc1,16.7 ± 7.4
10,CC[C@@]1(O)C(=O)OCc2c1cc1n(c2=O)Cc2cc3c([N+](=O)[O-])cccc3nc2-1,8.29 ± 3.3
11,Cc1c[nH]c(=O)nc1NCc1ccccc1,8.45 ± 2.8
12,CCc1cc(O)c(Oc2ccc(C(N)=O)cc2F)cc1F,8.3 ± 5.3
13,O=C(NCc1ncc(C(F)(F)F)cc1Cl)c1c(Cl)cccc1Cl,8.17 ± 5.4
14,CC(C)/N=c1\cc2n(-c3ccc(Cl)cc3)c3ccccc3nc-2cc1Nc1ccc(Cl)cc1,9.5 ± 7.2
15,CCCCCOc1ccc(/C=C2\Oc3c(ccc(O)c3O)C2=O)c(O)c1,11.2 ± 7
16,O=C(Nc1ccc(Cl)c(C(F)(F)F)c1)C(CCCl)C(=O)Nc1ccc(Cl)c(C(F)(F)F)c1,8.04 ± 5.6
17,Cc1cc(C)n2nc(C(=O)NS(=O)(=O)c3c(C)cccc3OC(F)(F)F)nc2n1,5.89 ± 3.9
18,Cn1cncc1[C@@](N)(c1ccc(Cl)cc1)c1ccc2c(c1)c(-c1cccc(Cl)c1)cc(=O)n2C,8.73 ± 2.4
19,Nc1cccc(-c2nc(N)nc(NC3Cc4ccccc4C3)n2)c1,20.6 ± 10
20,CCc1nc(N)nc(N)c1C#CCc1ccccc1,15.6 ± 5
